# Source: PubChem BioAssay (NCI)
# About 83,000 compounds went through this panel and 20% of them were active in at least one assay; those are over-represented in the sample as a whole.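 Single-concentration screen, 48 h exposure, 96-well plates. Endpoint: percent growth. Below 10 = active.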 A number with no mark means an inactive call. Activity calls are given as the source filed them.
# System: BT-549 breast
# Assay: NCI-60 one-dose screen, 48 h (100 = growth as untreated, 0 = no growth, -100 = all killed)
# Conditions: 10 µM unless noted
# Protocol: Growth inhibition of the BT-549 human tumor cell line is measured as a screen for anti-cancer activity. Cells are grown in 96 well plates and exposed to the test compound for 48 hours. Compounds are tested at a single concentration, which is 10^-5 M for most compounds. The reported endpoint is percent growth (GI% or GIPRCNT), where numbers from 0 - 100% represent growth inhibition, and numbers from -100% - 0 represent cell death. For example, a value of 40 represents 60% growth inhibition. A value of 0 means no net growth occurred over the course of the experiment. A value of -40 indicates 40% of cells at the beginning of the experiment died by the end of the experiment. A value of -100 means all cells are dead at the end of the experiment.
# NCI-60 Human Tumor Cell Lines Screen was performed using the standard one-dose NCI protocol, which is described in more detail at https://dtp.cancer.gov/discovery_development/nci-60/default.htm.
# Compounds with GIPRCNT values below 10 were considered active. Activity score was based on GIPRCNT using the following formula: […]
# Score is 0 for GIPRCNT values of 100 or above, 50 for GIPRCNT values of 0, and 100 for GIPRCNT values of -100.
row,SMILES,growth
1,C[C@H]1OCC2(CCN(c3cnc(C(=O)Nc4cc(F)cc5cccnc45)cn3)CC2)[C@H]1N,91.5%
2,COc1ccc2c(c1)c(/C=N/Nc1ccnc3cc(Cl)ccc13)cn2C,-76.9% (active)
3,C=C(C)[C@@H]1CC[C@]2(C(=O)NC3CCCCC3)CC[C@]3(C)[C@H](CC[C@@H]4[C@@]5(C)CC[C@H](N)C(C)(C)[C@@H]5CC[C@]43C)[C@@H]12,106%
4,CC(C)Sc1nc(-c2ccccc2)c(C#N)c(N2CCOCC2)n1,111%
5,Cc1ccsc1[C@H]1c2[nH]c3ccccc3c2C[C@H]2C(=O)N(CCCCCCC(=O)NO)CC(=O)N12,106%
6,COc1cc(-c2nc(-c3ccccc3)[nH]c2-c2ccnc(NCCCNS(=O)(=O)c3cccc(F)c3)n2)ccc1F,128%
7,CN(C)CC(=O)Nc1nc(-c2cccc(NS(=O)(=O)c3cccc4c(N(C)C)cccc34)c2)cs1,87.8%
8,C#CCOc1ccccc1C(OC(=O)c1ccccc1)C(=O)NC(C)(C)C(C)(C)C (stereo not given),85%
9,COc1ccc(N2CCN(C3=C(Cl)C(=O)c4ncccc4C3=O)CC2)cc1,111%
10,CNC(=O)c1cc(N2CCc3cc(NC(=O)Nc4ccc(N5CCOCC5)c(C(F)(F)F)c4)ccc32)ccn1,-12.6% (active)
11,CC1=C(C)C(=O)C(Nc2cccc(C(F)(F)F)c2)=C(Br)C1=O,110%
12,O=C(/C=C/c1cccc(Br)c1)c1cccc(OCCCCOc2cccc(C(=O)/C=C/c3cccc(Br)c3)c2)c1,117%
13,N#Cc1c(-c2ccc(Br)cc2)cc(-c2c[nH]c3ccccc23)nc1N,32.1%
14,CCOC(=O)c1c(N)c(C#N)cn1Cc1ccc(Cl)cc1Cl,81.8%
15,O=C1C(N2CCN(c3ccccc3)CC2)=C(Cl)C(=O)c2ncccc21,97.3%
16,O=c1[nH][nH]c(-c2ccc(F)cc2)c1-c1nc2ccccc2s1,98.8%
17,CCOC(=O)c1ccccc1NC1=C(Cl)C(=O)c2nc(C)ccc2C1=O,114%
18,Cn1c(SCC(=O)c2ccc(F)cc2)nc2ccccc2c1=O,97%
19,CCCCN1C(=O)/C(=c2\sc3n(c2=O)C2C(NN=3)N(CC)C(=O)N2CC)c2cc(C)ccc21 (stereo not given),96.3%
20,N#Cc1nc(-c2ccccc2)oc1N1CCC(C2(C(F)(F)F)N=N2)CC1,136%

row,SMILES,growth
1,Cc1[nH]c(C(=O)Nc2ccc(S(=O)(=O)N3CCCCC3)cc2OCCOCCOCCOCCOCCOCCOCCOCCOCCOc2cc(S(=O)(=O)N3CCCCC3)ccc2NC(=O)c2[nH]c(C)c3c2CCCCC3=O)c2c1C(=O)CCCC2,2.28% (active)
2,Cn1cc(-c2nn3cc(-c4ccncc4)nc3s2)c2cc(F)ccc21,64.6%
3,Cc1[nH]c(C(=O)Nc2ccccc2OCc2cccc(C(=O)NCCN)c2)cc1Cl,104%
4,CC1=Cc2ccccc2OC12C=Cc1ccccc1O2 (stereo not given),106%
5,O=C(/C=C/c1csc(Br)n1)NO,80.7%
6,CC(C)=CCC[C@](C)(O)[C@H]1CC[C@]2(C)[C@@H]1CC[C@@H]1[C@@]3(C)CC[C@H](N)C(C)(C)[C@@H]3CC[C@]12C,98.8%
7,NC1[C@H]2CN(c3cnc(C(=O)Nc4cc(F)cc5cccnc45)cn3)C[C@@H]12 (stereo not given in full),91.8%
8,Cn1cc(-c2cc3ncnc(Nc4ccc(NC(=O)Nc5cc(C(C)(C)C)on5)cc4)c3s2)cn1,16.4%
9,O=S(=O)(Oc1ccc(-c2cn3ccoc3n2)cc1)C1CCCCC1,125%
10,Cn1c2nc3ccccc3c-2cc2ccccc21,101%
11,Brc1ccc(-c2cc(-c3ccc4c(c3)OC=CO4)n[nH]2)s1,91.3%
12,COc1cc(/C=C2/C(=O)Nc3ccc(Cl)cc32)ccc1OCc1ccc(Cl)cc1,101%
13,CC1=C(C)C(=O)C(Nc2ccc(C)cc2)=C(Br)C1=O,104%
14,O=c1c2cc(-c3ccc(F)cc3F)ccc2n(Nc2ccccc2)c(=O)n1-c1cccc(C(F)(F)F)c1,3.91% (active)
15,CC(=C(c1ccc(OCCCN(C)C)cc1)c1ccc(OCCCN(C)C)cc1)c1ccc(Cl)cc1,109%
16,COc1ccc2sc(NC(=O)CCCCCCNC(=O)C(O)(O)C(F)(F)F)nc2c1,7.95% (active)
17,Cc1ccc(C(=O)CSc2nnc(-c3ccc(-c4ccc(Cl)cc4)nc3C)o2)cc1,107%
18,CN1CCN(c2ccc(Nc3nc(NCCCNS(=O)(=O)c4ccc(F)cc4)c4sccc4n3)cc2)CC1,65.9%
19,Brc1cc(-c2cc(-c3ccc4c(c3)OC=CO4)[nH]n2)cs1,109%
20,CC(=C(c1ccc(OCCN2CCCC2)cc1)c1ccc(OCCN2CCCC2)cc1)c1ccc(Cl)cc1,55.8%
